Source: PubChem (National Center for Advancing Translational Sciences (NCATS))
Vaccinia Venus: vaccinia inhibition (Venus reporter); AID 720580; Vaccinia virus Venus reporter expression, fluorescence; 0.46% of 330,000 active; Potency, µM (doses to about 36.5 µM), for inactives: top-dose activity change, negative = inhibition, actives largely listed as inhibitors; calls by dose curve; tested in A549 cells; further: potency means the concentration at half of the fitted maximal effect; nearly all actives have a fitted effect of over 30% in size
HCMV inh: blocks human cytomegalovirus replication; HFF cells, HCMV-luciferase reporter, 72 h; hits give low values; activity change, negative = inhibition, % at 57.5 µM; 4.5% of 410,000 active; in the data active means activity change below about -60%; inconclusive means no clear call, values can overlap the other calls; inactive means above about -39%
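Cell-based, HFFs, 1000 cells/well, 16 h 37C; cpds in DMSO + HCMV-luc, MOI 1 PFU/cell; 72 h 37C; OneGlo luminescence after 5 min RT; norm. to buffer vs Salinomycin 10uM.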
LmPK inh: LmPK (Leishmania mexicana) enzyme inhibition; purified LmPK, Kinase-Glo ATP luminescence, 1 h; Potency, µM (doses to about 57.5 µM), without a hit: at the highest dose activity change, negative = inhibition, usual class: inhibitors; AID 1721; 0.37% of 290,000 active; further: potency means the concentration at half of the fitted maximal effect
Target sequence (Q27686 whole entry, looked up): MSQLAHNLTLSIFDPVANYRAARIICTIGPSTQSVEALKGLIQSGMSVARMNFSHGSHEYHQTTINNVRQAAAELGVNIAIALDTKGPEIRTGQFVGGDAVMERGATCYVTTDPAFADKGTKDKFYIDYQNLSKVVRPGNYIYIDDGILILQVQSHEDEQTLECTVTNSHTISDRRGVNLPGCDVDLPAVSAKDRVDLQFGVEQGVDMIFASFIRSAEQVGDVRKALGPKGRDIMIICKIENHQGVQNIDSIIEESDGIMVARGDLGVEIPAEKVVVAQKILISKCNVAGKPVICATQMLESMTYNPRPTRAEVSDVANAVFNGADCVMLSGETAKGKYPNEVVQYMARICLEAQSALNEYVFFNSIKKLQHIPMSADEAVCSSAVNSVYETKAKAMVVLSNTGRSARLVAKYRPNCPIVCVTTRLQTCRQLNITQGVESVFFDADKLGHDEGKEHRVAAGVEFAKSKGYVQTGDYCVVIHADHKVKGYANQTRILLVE
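qHTS format; LmPK 0.1 nM; substrates PEP 0.5 mM and ADP 0.1 mM. One-hour room-temperature incubation, then coupled luciferase luminescence; 0.5 nM enzyme wells mark activation.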
TbPYK inhibitor: inhibitors of Trypanosoma brucei pyruvate kinase; Q57TT1; TbPYK enzyme, Kinase-Glo Plus ATP luminescence, 45 min; Potency, µM (doses to about 76.8 µM), inactives show top-dose activity, negative = inhibition, most hits filed as inhibitors; 0.12% of 410,000 active; further: potency means the concentration at half of the fitted maximal effect; nearly all actives have a fitted effect of over 50% in size
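Readout: single end-point luminescence (Kinase-Glo Plus, 10 min). Reaction conditions were TbPYK/substrate plus 130 uM ADP, 45 min at RT, pH 7.2 TEA buffer. No-enzyme wells served as controls, and data were normalized before concentration-response fitting.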
VACV mCherry inh: inhibitors of vaccinia virus infection (mCherry reporter signal). Vaccinia virus mCherry reporter infection, fluorescence. Potency, µM (series often up to 36.5 µM), for inactives: at the highest dose activity change, negative = inhibition, hits mostly inhibitors. 0.63% of 310,000 active. AID 720579; calls by dose curve; tested in A549 cells; further: potency means the concentration at half of the fitted maximal effect; nearly all actives have a fitted effect of over 35% in size
The depositor's hits bear a star; i = inactive; ? = inconclusive; / = no result given; + = active, no number. The list is not random: actives were taken first. Their share in the collection is about 5%. Unless noted, the call rests on the fitted dose curve; in most records, active means well fitted curve in the direction sought with a large enough effect; inconclusive means small, poorly fitted or top-dose-only effect, or another doubt; inactive means no such curve, though single readings can be large; an effect the other way counts as inactive or inconclusive. On the % scale 0 is the no-effect control and ±100 the full control effect.

SMILES	Vaccinia Venus	HCMV inh	LmPK inh	TbPYK inhibitor	VACV mCherry inh
Cc1ccc2ccc(C(Nc3ccccc3)c3ccc(F)cc3)c(O)c2n1 (stereo not given)	12%	-61*	/	/	?
COc1ccc(C(=O)C(CCC(CNC(C)(C)C)C(=O)c2ccc(OC)cc2)CNC(C)(C)C)cc1 (stereo not given)	11µM*	-98*	3%	-1%	13µM*
O=C(/C=C\c1ccc2c(c1)OCO2)NC1(C(=O)Nc2ccc3c(c2)OCO3)CCCCC1	-5%	-11	5%	3%	-12%
CCOc1ccc(C(=O)NNC(=O)CN2C(=O)NC3(CCCC3)C2=O)cc1	-1%	-102*	/	-2%	-14%
N#CCCN(C(=O)CSc1ccc2c(c1)OCCO2)c1ccc(F)cc1	-10%	-4	2%	-15%	/
Cc1ccc(S(=O)(=O)N2CCCCC2)cc1NC(=O)c1c(-c2ccccc2)noc1C	/	16	/	1%	/
CC(=O)N1c2c(cc(Br)cc2S(=O)(=O)NCc2ccc(C)cc2)CC1C (stereo not given)	-5%	-66*	1%	-5%	6%
O=C1c2ccccc2-c2nnc(-c3ccc(F)cc3)cc21	-3%	0	5µM*	?	-7%
COC(=O)c1cccc(NC(=O)Nc2ccc(Cl)c(Cl)c2)c1	?	-101*	5%	2%	?
Cc1cccc(COc2ncnc3nc[nH]c23)c1	-14%	4	-6%	2%	i
Cc1ccc(CNC(=O)CCc2c(C)c3ccc(O)c(C)c3oc2=O)cc1	8%	-16	/	-1%	6%
CCOC(=O)C1CCN(C(=O)COC(=O)CNC(=O)c2ccc(C(C)(C)C)cc2)CC1	6%	-27	/	-3%	-5%
Cc1ccc(-n2ncc3c(N4CCCCCC4)ncnc32)cc1Cl	5%	-90*	/	0%	-4%
Cc1ccc2nc(/C(C#N)=C/c3ccc(-c4ccc(F)cc4F)o3)[nH]c2c1	16%	-22	/	-1%	?
COc1ccc(CCN2C(=O)CSC2c2ccc(OC)c(OC)c2)cc1OC (stereo not given)	/	2	5%	2%	/
CN(C)S(=O)(=O)c1cccc(NC(=S)N/N=C/c2cc(Br)ccc2O)c1	?	-98*	6%	-3%	?
O=C(CN1CCOCC1)Nc1ccc(S(=O)(=O)N2CCCCCC2)cc1	/	-82*	4%	2%	/
Cc1ccc(NC(=O)CN(C)C(=O)CSc2nc(C)cc(C)n2)cc1	4%	-33	/	3%	-12%
Cc1ccc(CN2C(=O)c3ccccc3C2c2nnnn2-c2ccc3c(c2)OCCO3)cc1 (stereo not given)	-1%	-19	/	-6%	28%
Cc1ccc(NCc2cccn2-c2nnc(N3CCC(C(=O)NCc4ccc(F)cc4)CC3)s2)cc1	-27%	-78*	/	3%	?
COc1ccc(C(=O)Cn2c(NCCCO)nc3ccccc32)cc1	-1%	-8	/	-2%	-21%
c1ccc(OCc2nc3ccccc3[nH]2)cc1	/	50	11µM*	0%	/
C=CCn1c(=N)n(CC(=O)c2ccc(Br)s2)c2ccccc21	/	-74*	0%	-8%	/
CC1CCc2onc(C(=O)N3CCN(c4ccc(Cl)cc4)CC3)c2C1 (stereo not given)	-12%	-74*	/	-4%	-2%
O=C(CSc1nnnn1-c1ccc(Cl)cc1)Nc1cccnc1Cl	-18%	-71*	-2%	5%	-6%
SMILES	Vaccinia Venus	HCMV inh	LmPK inh	TbPYK inhibitor	VACV mCherry inh
COc1ccccc1C1c2ccc3ccccc3c2Oc2ncn(CCN(C)C)c(=N)c21 (stereo not given)	?	-101*	0%	4%	-20%
O=C1/C(=C\c2ccccc2)SC(=S)N1CCC(=O)N1CCCCC1CCO (stereo not given)	/	-86*	-3%	4%	/
COc1ccc(NC(=O)c2nc[nH]c2C(=O)N[C@@H](C)C(=O)OC(C)(C)C)cc1	?	50	0%	-15%	-2%
O=C(OCCOc1ccccc1)c1cc(S(=O)(=O)N2CCOCC2)c(Cl)cc1Cl	-8%	-63*	/	2%	0%
CCOc1ccc(NC(=O)CN(C)C(=O)c2ccc(OCC3CCCO3)cc2)cc1OCC (stereo not given)	-15%	?	3%	4%	i
CC(C)NC(=O)CSc1nnc(-c2ccc3ncccc3c2)n1C	/	-1	0%	12%	/
Cc1cccc2c1NC(=O)/C2=C\C(=O)c1cccs1	-12%	-10	-9%	-3%	-18%
NC(=O)c1ccc(NC(=O)c2ccc(CN3CCOCC3)cc2)cc1	/	-8	6%	-12%	/
COc1ccc([C@@H]2[C@@H]3C(=O)N(C(C)(C)C)C(=O)[C@@H]3[C@]3(C)C(=O)N(c4cccc(Cl)c4)C(=O)N23)cc1	-21%	-71*	/	-3%	-15%
COC(=O)c1c(-c2ccc(C)cc2)csc1NC(=O)Cc1ccc(OC)c(OC)c1	-21%	-65*	1%	-15%	-22%
O=C(CNC(=O)c1cccnc1)N=Nc1c(O)[nH]c2c(Br)cc(Br)cc12	/	-3	1%	-6%	/
Nc1ccc(N2CCN(c3ccc(Cl)c(Cl)c3)CC2)cc1	-20%	-85*	8%	4%	?
CCOc1cccc(C(=O)Nc2ccccc2C(=O)N2CCOCC2)c1	-11%	-97*	1%	-13%	i
CCCNC(=O)c1oc2ccc3c(c2c1C)C=CC(C)(C)O3	-12%	-61*	5%	2%	-19%
CCc1cc2c(cc3c(=O)n(CC(=O)NCc4cc(Br)ccc4OC)ncn32)s1	?	78	/	3%	?
COc1ccc(Cl)c(NC(=O)C/C(C)=N/NC(=O)CCc2ccccc2)c1	-19%	25	2%	-18%	?
CC(C)n1c(SCC(=O)N2CCCCC2)nc2c1c(=O)n(C)c(=O)n2C	2%	-25	2%	2%	10%
CS(=O)(=O)Nc1cccc(C2=NN(C(=O)c3ccccc3)C(c3cccs3)C2)c1 (stereo not given)	/	-16	0%	12%	/
O=C(COc1nncc2ccccc12)Nc1ccc(F)c(F)c1	-7%	-101*	-1%	7%	-21%
COc1ccccc1N1CCN(C(=O)c2cc3sccc3n2C)CC1	-17%	-76*	1%	-5%	-8%
CC(C)c1ccc(C(=O)NCCCN2CCOCC2)cc1	/	-15	5%	-2%	/
CCC1(c2ccccc2)CN(C)C1=O (stereo not given)	-11%	-79*	/	-6%	i
Cc1cc([N+](=O)[O-])cc2c1NC(=O)C2(O)N1CCOCC1 (stereo not given)	/	-21	2%	3%	/
COc1cc(Nc2cc3c(cn2)cc(-c2cnn(C)c2)n3Cc2ccccc2)cc(OC)c1OC	/	-74*	/	/	/
O=C(Nc1ccccc1C(=O)O)C1=NN=CC1	8%	-11	3%	-1%	-10%
CC(C)c1cccc(-c2csc(C(C)(O)c3ccc(F)c(F)c3)n2)c1 (stereo not given)	?	-77*	/	-7%	-3%
COc1ccccc1NC(=O)COC(=O)c1cc([N+](=O)[O-])ccc1N1CCCC1	/	-30	/	-1%	/
O=C(CCl)Nc1c[nH]c(=O)[nH]c1=O	7.9µM*	-64*	11%	4%	7.1µM*
